Assay results reported in PubChem BioAssay AID1159580 (chemical genetic matrix, 2015).
The whole screen tested about 5,500 compounds, of which about 2,000 (36%) were called active. Another 18% or so got no clear call; they are omitted. No stated cut-off is given here; in the data, active means normalized growth mostly below about 0.91 (no sharp cut-off); inconclusive means no clear call, values can overlap the other calls; inactive means mostly above about 0.92. This is one part of the list.

Assay: chemical genetic growth profiling, strain panel (AID 1159580);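 further: tested at 20 µM; growth read once vehicle control cultures reached saturation at 30 °C; 1 = growth at the plate median or of vehicle wells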
Conditions: S. cerevisiae deletion strains, growth OD

Measured: normalized growth

CCOP(=S)(OCC)Oc1nc(Cl)c(Cl)cc1Cl
inactive: locus YAL013W, strain DEP1, stronger effect = lower value 1.01 | locus YAL021C, strain ccr4, stronger effect = lower value 0.974 | locus YAL026C, strain drs2, stronger effect = lower value 0.941 | locus YAL030W, strain snc1, stronger effect = lower value 0.951 | locus YBL061C, strain skt5, stronger effect = lower value 0.964 | locus YBR021W, strain FUR4, stronger effect = lower value 1.01 | locus YBR023C, strain chs3, stronger effect = lower value 0.963 | locus YBR171W, strain sec66, stronger effect = lower value 0.95 | locus YBR229C, strain ROT2, stronger effect = lower value 0.997 | locus YBR231C, strain swc5, stronger effect = lower value 0.963 | locus YBR279W, strain paf1, stronger effect = lower value 0.98 | locus YCL011C, strain gbp2, stronger effect = lower value 0.938 | locus YCL016C, strain dcc1, stronger effect = lower value 0.981 | locus YCL029C, strain bik1, stronger effect = lower value 0.99 | locus YCL069W, strain vba3, stronger effect = lower value 0.972 | locus YCR088W, strain abp1, stronger effect = lower value 0.951 | locus YDL005C, strain med2, stronger effect = lower value 0.968 | locus YDL035C, strain GPR1, stronger effect = lower value 1.03 | locus YDL040C, strain nat1, stronger effect = lower value 0.955 | locus YDL074C, strain BRE1, stronger effect = lower value 0.985 | locus YDL101C, strain DUN1, stronger effect = lower value 1.01 | locus YDL134C, strain PPH21, stronger effect = lower value 0.988 | locus YDL185W, strain tfp1, stronger effect = lower value 0.994 | locus YDL192W, strain arf1, stronger effect = lower value 0.989 | locus YDR001C, strain nth1, stronger effect = lower value 0.948 | locus YDR069C, strain doa4, stronger effect = lower value 0.949 | locus YDR101C, strain arx1, stronger effect = lower value 0.981 | locus YDR150W, strain NUM1, stronger effect = lower value 1.01 | locus YDR159W, strain sac3, stronger effect = lower value 0.952 | locus YDR162C, strain NBP2, stronger effect = lower value 1.01 | locus YDR195W, strain ref2 1.03 | locus YDR297W, strain sur2, stronger effect = lower value 0.957 | locus YDR318W, strain mcm21, stronger effect = lower value 0.981 | locus YDR334W, strain swr1, stronger effect = lower value 0.947 | locus YDR335W, strain msn5, stronger effect = lower value 0.973 | locus YDR388W, stronger effect = lower value 0.986 | locus YDR502C, strain sam2, stronger effect = lower value 0.988 | locus YEL003W, strain gim4, stronger effect = lower value 0.964 | locus YEL037C, strain rad23, stronger effect = lower value 0.959 | locus YEL061C, strain CIN8 (second series), stronger effect = lower value 0.957 | locus YEL061C, strain CIN8, stronger effect = lower value 1 | locus YER015W, strain faa2, stronger effect = lower value 0.964 | locus YER016W, strain bim1, stronger effect = lower value 0.973 | locus YER110C, stronger effect = lower value 0.993 | locus YER111C, strain swi4, stronger effect = lower value 0.958 | locus YER155C, strain BEM2, stronger effect = lower value 1 | locus YER167W, strain BCK2, stronger effect = lower value 1.01 | locus YFR010W, strain ubp6, stronger effect = lower value 0.961 | locus YGL078C, strain dbp3, stronger effect = lower value 0.98 | locus YGL086W, strain mad1, stronger effect = lower value 0.987 | locus YGL167C, strain pmr1, stronger effect = lower value 0.947 | locus YGL173C, strain kem1, stronger effect = lower value 0.977 | locus YGL227W, strain vid30, stronger effect = lower value 0.935 | locus YGL240W, strain doc1, stronger effect = lower value 0.949 | locus YGL248W, strain PDE1, stronger effect = lower value 1.01 | locus YGL253W, strain hxk2, stronger effect = lower value 0.948 | locus YGR078C, strain PAC10, stronger effect = lower value 0.987 | locus YGR135W, strain pre9, stronger effect = lower value 0.986 | locus YGR229C, strain SMI1, stronger effect = lower value 0.98 | locus YGR252W, strain gcn5, stronger effect = lower value 0.976 | locus YHR013C, strain ard1, stronger effect = lower value 1.07 | locus YHR027C, strain rpn1, stronger effect = lower value 0.966 | locus YHR030C, strain SLT2, stronger effect = lower value 1.01 | locus YHR079C, strain IRE1 (second series), stronger effect = lower value 0.991 | locus YHR094C, strain hxt1, stronger effect = lower value 0.983 | locus YHR129C, strain ARP1, stronger effect = lower value 0.995 | locus YHR200W, strain rpn10, stronger effect = lower value 0.986 | locus YIL066C, strain RNR3, stronger effect = lower value 0.991 | locus YIL073C, strain SPO22, stronger effect = lower value 0.961 | locus YIL125W, strain kgd1, stronger effect = lower value 0.981 | locus YIR030C, strain dcg1, stronger effect = lower value 0.991 | locus YJL092W, strain hpr5, stronger effect = lower value 0.959 | locus YJL095W, strain BCK1 (second series), stronger effect = lower value 0.949 | locus YJL095W, strain BCK1, stronger effect = lower value 0.973 | locus YJL115W, strain asf1, stronger effect = lower value 0.971 | locus YJL129C, strain trk1, stronger effect = lower value 0.921 | locus YJL134W, strain LCB3, stronger effect = lower value 1.01 | locus YJL154C, strain vps35, stronger effect = lower value 0.937 | locus YJL166W, strain qcr8, stronger effect = lower value 0.961 | locus YJL168C, strain set2, stronger effect = lower value 0.988 | locus YJL187C, strain SWE1 (second series), stronger effect = lower value 0.996 | locus YJR043C, strain POL32, stronger effect = lower value 1.02
active: locus YBR009C, strain hhf1, stronger effect = lower value 0.873 | locus YDR137W, strain rgp1, stronger effect = lower value 0.832 | locus YDR392W, strain spt3, stronger effect = lower value 0.615 | locus YER155C, strain BEM2 (second series), stronger effect = lower value 0.748 | locus YHR142W, strain chs7, stronger effect = lower value 0.847 | locus YJL164C, strain tpk1, stronger effect = lower value 0.914
